Experimental data taken from PubChem BioAssay AID745 (Emory University Molecular Libraries Screening Center, 2007).
Among all 33,000 compounds or so, about 40 (0.1%) were called active. The sample holds actives, similar compounds and a random draw of the others, so the mix is not that of the screen. Unmarked numbers belong to inactive results. Cut-off read from the data, not from the text of the source: active = z-score below about -3; inactive = the rest.

Experiment: inhibitors of measles virus growth in cells, primary screen, measles RdRp inhibitor project, cell-based, single point, HTS (AID 745)
Details: infected Vero cells, GFP fluorescence, 64 h; active compounds read low
For COc1nc(SC)nnc1C, the z-score was -5.82 (active). In the case of CC(C)(C)c1nnc(Nc2ccc3c(c2)OCO3)[nH]c1=O, the z-score was -0.67. CCCCNC(=O)c1cnn2c(C)c(Cc3ccccc3)c(C)nc12 gave a z-score of -0.18. CC1Cc2nc(SCC(=O)Nc3cccc(Cl)c3)n(C)c(=O)c2S1 (configuration not stated) gave a z-score of 0. Work on C=CCN1C(=O)c2ccccc2Sc2ccc(C(=O)NCCOC)cc21 yielded a z-score of 1.28. Work on CCC(C(=O)NCCC(C)C)N1C(=O)CSc2ccc(C(C)(C)C)cc21 (configuration not stated) yielded a z-score of 0.55. Compound COc1ccc(-c2cc(C(=O)Nc3sc4c(c3C(N)=O)CCCC4)no2)cc1 has a z-score of 0.31. With CCCn1c2ccccc2c2n[nH]c(=S)nc21 the z-score was -0.86. With COc1ccccc1-c1nc2nc(C)cc(=O)n2[nH]1 the z-score was -0.19. Work on COc1ccc(OC)c(C2Nc3cccc4cccc(c34)N2)c1 yielded a z-score of -0.45. CCOC(=O)Cc1nnc(NC(=O)c2ccc([N+](=O)[O-])cc2)s1 showed a z-score of -0.27. For O=[N+]([O-])c1ccc(N2CCCCCC2)c(S(=O)(=O)N2CCOCC2)c1, the z-score was -0.01. Compound CCCC12CN3CC(C)(CN(C1)C3c1ccccc1Cl)C2=O (configuration not stated) has a z-score of -0.48. For COCCOC(=O)C1=C(C)NC(=O)NC1c1ccc(Br)s1 (configuration not stated), the z-score was -0.55. CCOc1ccc(N=C2NC(=O)C(CC(=O)Nc3ccc(Br)cc3)S2)cc1 (configuration not stated) gave a z-score of -0.81. Clc1ccc(-c2ncnn2-c2cccc(Cl)c2)cc1 gave a z-score of -0.25. For Nc1c(C(=O)Nc2ccc(Br)cc2)sc2nc3c(c(-c4ccco4)c12)CCCCC3, the z-score was -0.89. O=C1COc2ccc(Cl)cc2N1 showed a z-score of 0.06. In the case of Cc1cc(Cl)ccc1OC1C(=O)N(c2cccc([N+](=O)[O-])c2)C1c1ccccc1Cl (configuration not stated), the z-score was -0.08. O=C(NCCN1CCOCC1)c1cc(Sc2cccc(Cl)c2)nc2ccccc12 gave a z-score of 0.36. With COC(=O)c1ccc(Sc2ccc(C)cc2)c([N+](=O)[O-])c1 the z-score was 0.34. In the case of CC(=O)NC1=NN(C(C)=O)C(c2ccc3c(c2)OCO3)S1 (configuration not stated), the z-score was -0.09. Cc1ccc(CNC(=O)CCNC(=O)Cn2ccc3ccccc3c2=O)cc1 gave a z-score of -0.31. Compound Cc1cccc(NC(=O)c2c(NC(=O)c3ccncc3)sc3c2CCC(C(C)(C)C)C3)c1 (configuration not stated) has a z-score of -0.43. Compound O=C(c1oc(=O)c2ccccc2c1-c1ccccc1)N1CCc2ccccc21 has a z-score of 0.81. CCOC(=O)c1c(O)cc2ccccc2c1O gave a z-score of 0.14. For COc1ccc(NC(=O)CN2C(=O)C3C4CCC(C4)C3C2=O)cc1 (configuration not stated), the z-score was 0.52. In the case of CCOc1ccccc1NC(=O)c1sc2ncnc(N3CCCCC3C)c2c1C (configuration not stated), the z-score was 1.12. COc1cc(C2CC(=O)c3cnc(NC(C)=O)nc3C2)cc(OC)c1OC (configuration not stated) showed a z-score of 1.22. For Cc1ccc(NCc2ccccc2CO)cc1, the z-score was -0.53. CCOc1ccc(-c2cc(C(=O)N3CCN(Cc4ccc5c(c4)OCO5)CC3)c3ccccc3n2)cc1 gave a z-score of 0.33. Compound N#Cc1c(NC(=O)CCCC(=O)O)sc2c1CCCC2 has a z-score of -0.15. With Cc1cccc(NC(=O)c2ccc(F)c(S(=O)(=O)N3CC(C)CC(C)C3)c2)c1 (configuration not stated) the z-score was -0.97. Compound CCOc1ccc(Nc2cc(C(=O)NCCN3CCCC3)c3ccccc3n2)cc1 has a z-score of -0.89. O=C(CSc1nc2c([nH]c3ccccc32)c(=O)n1-c1cccc(Cl)c1)Nc1nccs1 showed a z-score of -1.08. C=CCOc1ccc(NC(=O)C(=O)NC(C)c2ccccc2)cc1 (configuration not stated) gave a z-score of 0.77. Cc1cc(C)cc(-n2nc3c(c2NC(=O)CCCCl)CSC3)c1 showed a z-score of -0.91. For CC(C)CC(=O)N1CCN(Cc2cccc(Cl)c2)CC1, the z-score was -4 (active). Compound COc1cc(NC(=O)c2noc3c2CCCCC3)c(OC)cc1Cl has a z-score of -0.93. Compound CC(=O)Nc1cc(C(=O)N(C)CCC#N)ccc1Sc1ccc(Cl)cc1 has a z-score of -1.08. With COc1cccc(C(=O)Nc2ccc3nc(N4CCCCC4)cc(C)c3c2)c1 the z-score was -0.1. COC(=O)c1c(NC(=O)c2ccc(S(=O)(=O)N3CC(C)CC(C)C3)cc2)sc2c1CC(C)(C)NC2(C)C (configuration not stated) gave a z-score of -0.34. In the case of CC1(C)CC(=O)C2=C(C1)OC1=C(C(=O)CC(C)(C)C1)C2c1ccccc1C(=O)O, the z-score was 0.12. Work on Cc1onc(-c2ccccc2)c1C(=O)N1CCN(c2ccc(OCc3ccccc3)cc2)CC1 yielded a z-score of -0.43. Work on Cc1cccc(C(=O)Nc2ccc(-c3nc4cc(C(C)(C)C)ccc4o3)cc2)c1 yielded a z-score of -0.77. COCCNC(=O)c1ccc(N2CC3CC(C2)c2cccc(=O)n2C3)c(NC(=O)c2cc3ccccc3oc2=O)c1 (configuration not stated) gave a z-score of 0.89. Compound COc1ccc(-c2nc3ccccc3n2Cc2ccccc2)cc1OC has a z-score of 0.26. For Cc1ccc2nsnc2c1S(=O)(=O)Nc1ccc(Br)cc1, the z-score was -1.76. O=C(COC(=O)c1ccc(N2C(=O)c3ccccc3C2=O)cc1)c1ccc(Cl)cc1 showed a z-score of -1.36. For Cc1ccc(C)c(OCCc2c(C)n[nH]c2C)c1, the z-score was 0. For Cc1ccc(Cl)cc1N1CCN(C(=O)CCCn2c(=S)[nH]c3cc4c(cc3c2=O)OCO4)CC1, the z-score was 1.87. In the case of O=C1C(=O)N(c2nccs2)C(c2ccccc2Cl)/C1=C(\O)c1ccc(F)cc1 (configuration not stated), the z-score was 1.65. Compound COc1ccc(C=Cc2nc3ccccc3[nH]2)cc1 has a z-score of -0.15. Nc1nc2ccccc2n1CCOc1ccc([N+](=O)[O-])cc1 gave a z-score of -0.25. For O=C(NCc1ccccc1)c1ccc(CSCc2ccccc2Cl)o1, the z-score was -0.18. Cc1ccccc1NCc1cccc([N+](=O)[O-])c1 showed a z-score of 0.03. For O=S1(=O)N=C(N2CCCCC2)c2ccccc21, the z-score was 2.63. In the case of CN(Cc1ccccc1)C(=O)Cn1ncc2c(=O)oc3ccccc3c21, the z-score was 1.21. Compound CC(C)Sc1oc(-c2ccc(F)cc2)nc1S(=O)(=O)c1ccc(Cl)cc1 has a z-score of -1.46. With CCOP(=O)(Cc1cc(C(C)(C)C)c(O)c(C(C)(C)C)c1)OCC the z-score was -1.02. O=[N+]([O-])c1ccc(C=Nc2ccc(-c3nc4ccccc4o3)cc2)s1 gave a z-score of -1.32. With O=C(CCCn1c(=O)[nH]c2cc(Cl)ccc2c1=O)NCCc1c[nH]c2ccccc12 the z-score was -0.02. In the case of Cc1cccc(N2CCN(C(=O)c3ccc4nc5ccc(Cl)cc5c(=O)n4c3)CC2C)c1 (configuration not stated), the z-score was 0.3. Work on CC(C)c1ccc(NC(=O)c2ccc(NC3CCCC(C)C3C)c([N+](=O)[O-])c2)cc1 (configuration not stated) yielded a z-score of -0.26. For Cc1cc(C)cc(NC(=O)c2cnn3c(C(F)(F)F)cc(-c4ccco4)nc23)c1, the z-score was 0.42. O=P(Cc1cccc(CP(=O)(c2ccccc2)c2ccccc2)n1)(c1ccccc1)c1ccccc1 gave a z-score of -1.8. With O=S(=O)(c1ccccc1)N1CCN(C2CC3CCC2C3)CC1 (configuration not stated) the z-score was -0.28. CC(C)c1ccc(NS(=O)(=O)c2ccc3[nH]cc(C(=O)NC4CCCC4)c(=O)c3c2)cc1 gave a z-score of -2.24. Work on O=C(Nc1c2c(nn1-c1ccc(F)cc1)CS(=O)(=O)C2)c1ccccc1Cl yielded a z-score of -1.44. In the case of CC(=O)N1CCc2cc(S(=O)(=O)CCC(=O)Nc3ccc(C(F)(F)F)cc3)ccc21, the z-score was -0.69. In the case of CCCCCCn1c(SCC(=O)c2ccccc2)nc2c1c(=O)[nH]c(=O)n2C, the z-score was -0.58. For CCOc1ccccc1N(C)C(=O)C1c2cc(OC)c(OC)cc2C(=O)N(C)C1c1cccnc1 (configuration not stated), the z-score was 1.17. Work on CC1CCC(NS(=O)(=O)c2ccc3c(c2)oc(=O)n3C)CC1 (configuration not stated) yielded a z-score of -0.87. Compound O=c1oc2ccc3ccccc3c2cc1-c1nc(-c2ccccc2)cs1 has a z-score of 0.88. For COC(=O)c1ccccc1Oc1c(F)c(F)nc(NCCO)c1F, the z-score was -0.51. COc1ccc(-c2c(C(F)(F)F)oc3cc(O)ccc3c2=O)cc1 gave a z-score of 0.21. Work on CCOC(=O)c1c(C)oc2ccc(N(C(=O)c3ccccc3Cl)S(=O)(=O)c3cccc([N+](=O)[O-])c3)cc12 yielded a z-score of -0.28. Work on COc1cccc(NC(=O)Cn2cc(C(=O)C(F)(F)F)c3ccccc32)c1 yielded a z-score of -0.44. Cn1c(=O)c(=O)n(C)c2cc(S(=O)(=O)N3CCCc4ccccc43)ccc21 gave a z-score of -0.1. Compound Cc1cc(C)cc(NC(=O)C(C)N(c2ccccc2)S(C)(=O)=O)c1 (configuration not stated) has a z-score of 0.11. Cc1ccc(-n2nc3c(c2NC(=O)c2ccccc2F)CS(=O)(=O)C3)c(C)c1 showed a z-score of -0.44. Cc1c(C(=O)Nc2cccc(Cl)c2)oc2ccc(S(=O)(=O)N3CCOCC3)cc12 showed a z-score of -0.46. CC(C)CC(=O)N1CCN(Cc2ccccc2Br)CC1 showed a z-score of 0.09. For CSCCC1(C(=O)O)NC(c2cc(I)ccc2O)C2C(=O)N(Cc3ccccc3)C(=O)C21 (configuration not stated), the z-score was -0.74. With Cc1ccc(S(=O)(=O)N2CCCCCC2)cc1C(=O)Nc1ccc(Br)cc1 the z-score was -0.48. With O=C(NCc1ccccc1)c1ccc2c(=O)n(-c3ccccc3)c(=S)[nH]c2c1 the z-score was 0.39. CC(C)(C)c1ccc(C(=O)Nc2ccc(N3CCOCC3)c(Cl)c2)cc1 gave a z-score of -1.1. With O=C1NCCCCC1Nc1ccc(N2C(=O)CCCC2=O)cc1[N+](=O)[O-] (configuration not stated) the z-score was -1.9. In the case of CN(C(=O)CCn1c(=S)oc2ccccc21)C1CCCCC1, the z-score was -2.69. For COc1cc(NS(=O)(=O)c2ccc(NC(=O)CN3C(=O)c4ccccc4C3=O)cc2)ncn1, the z-score was -0.53. CCCc1n(CC(O)COc2cccc(Cl)c2)c2ccccc2[n+]1C (configuration not stated) gave a z-score of 0.55. Compound CCOC(=O)c1sc(NC(=O)COc2ccc(C(C)C)c(C)c2)nc1C has a z-score of -0.5. Work on CC(=O)c1cccc(NC(=O)c2ccccc2C(=O)O)c1 yielded a z-score of -0.2. For C=CCC1(C#N)C(=S)NC(c2ccccc2)=C(C(=O)OCC)C1c1cccnc1 (configuration not stated), the z-score was 1.37. With O=C1NC(c2ccccc2)Oc2ccccc21 (configuration not stated) the z-score was -0.5. O=C(Nc1ccccc1-c1nc2ccccc2s1)c1ccc(S(=O)(=O)N2CCCCCC2)cc1 gave a z-score of 0.69. COc1ccc(Cl)cc1NC(=O)CSc1nc2cc(OC)c(OC)cc2c2nc(C)nn12 gave a z-score of -0.11. In the case of NS(=O)(=O)c1ccc(CCNC(=O)c2ccc3c(=O)n(Cc4ccco4)c(=S)[nH]c3c2)cc1, the z-score was 0.48. O=C(Cc1c(C(=O)O)[nH]c2ccc(Cl)cc12)NCc1ccc2c(c1)OCO2 showed a z-score of 1.5. For CC1CC(C)(C)NC(=S)N1CCC(=O)Nc1ccc(OC(F)(F)F)cc1 (configuration not stated), the z-score was -0.78. O=C1C2C3C=CC(C3)C2C(=O)N1c1ccc(Nc2ccc3c(c2)CCC3)c([N+](=O)[O-])c1 (configuration not stated) showed a z-score of -1.35. Cc1ccc(S(=O)(=O)C2(C(=O)N(C)Cc3ccccc3)CC2)cc1 showed a z-score of 0.74. With Cn1c(=O)c(Cl)c(O)c2ccccc21 the z-score was 0.2. O=C(Nc1c(C(=O)N2CCC(Cc3ccccc3)CC2)cnn1-c1ccccc1)c1ccc(Br)cc1 showed a z-score of 0.43. For CCNS(=O)(=O)c1cc(-c2nnc(Nc3cccc(C(F)(F)F)c3)c3ccccc23)ccc1C, the z-score was -0.06. For COc1ccc2nc(SCc3ccc(Cl)cc3)[nH]c2c1, the z-score was 0.1. With O=C(Nc1ncnc2sc3c(c12)CCCC3)c1ccccc1 the z-score was 0.41. Work on COC(=O)c1c(NC(=O)Cn2cnc([N+](=O)[O-])n2)sc2c1CCCC2 yielded a z-score of -0.06. For C=CCOC(=O)C1=C(C)N=C2SCCC(=O)N2C1c1ccc(Br)cc1 (configuration not stated), the z-score was -1.08. In the case of COc1ccc(C2Nc3ccccc3C(=O)N2c2ccc(Cl)cc2)cc1COc1ccccn1 (configuration not stated), the z-score was 0.19. With O=C(Nc1ccc(Cl)cn1)c1ccc(-c2ccc(Cl)cc2)o1 the z-score was -0.31. Work on Cc1nn(C)c(C)c1S(=O)(=O)Nc1ccc(C(C)C)cc1 yielded a z-score of -0.07.
